In all, about 33,000 sequences were measured (“E-score (-0.5 to 0.5)”: median about -0.054, highest 2% from about 0.39 on). The sample holds the highest values, similar sequences and a random draw of the others, so the mix is not that of the screen.
target: Ylr278c (UniProt Q05854); test: PBM E-score (8-mer binding enrichment) (E-score (-0.5 to 0.5)); higher = stronger / more preferred TF binding; conditions: protein concentration: 200 nM; construct: GST-DNA-binding domain
Method: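 Universal 'all 10-mer' protein binding microarrays (Agilent AMADID 015681) probed with GST-tagged S. cerevisiae TFs (full-length or DBD) made by in vitro transcription/translation (PURExpress), about 100-200 nM. Bound TF was detected with fluorescent anti-GST. Each ungapped 8-mer (which stands for itself and its reverse complement) is scored by the PBM enrichment score (E-score), a modified Wilcoxon-Mann-Whitney statistic from -0.5 to +0.5, computed with the Universal PBM Analysis Suite. Scale: above 0.35 generally sequence-specific binding.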

UniProt Q05854, sequence (Q05854 whole entry, the tested form may be a part): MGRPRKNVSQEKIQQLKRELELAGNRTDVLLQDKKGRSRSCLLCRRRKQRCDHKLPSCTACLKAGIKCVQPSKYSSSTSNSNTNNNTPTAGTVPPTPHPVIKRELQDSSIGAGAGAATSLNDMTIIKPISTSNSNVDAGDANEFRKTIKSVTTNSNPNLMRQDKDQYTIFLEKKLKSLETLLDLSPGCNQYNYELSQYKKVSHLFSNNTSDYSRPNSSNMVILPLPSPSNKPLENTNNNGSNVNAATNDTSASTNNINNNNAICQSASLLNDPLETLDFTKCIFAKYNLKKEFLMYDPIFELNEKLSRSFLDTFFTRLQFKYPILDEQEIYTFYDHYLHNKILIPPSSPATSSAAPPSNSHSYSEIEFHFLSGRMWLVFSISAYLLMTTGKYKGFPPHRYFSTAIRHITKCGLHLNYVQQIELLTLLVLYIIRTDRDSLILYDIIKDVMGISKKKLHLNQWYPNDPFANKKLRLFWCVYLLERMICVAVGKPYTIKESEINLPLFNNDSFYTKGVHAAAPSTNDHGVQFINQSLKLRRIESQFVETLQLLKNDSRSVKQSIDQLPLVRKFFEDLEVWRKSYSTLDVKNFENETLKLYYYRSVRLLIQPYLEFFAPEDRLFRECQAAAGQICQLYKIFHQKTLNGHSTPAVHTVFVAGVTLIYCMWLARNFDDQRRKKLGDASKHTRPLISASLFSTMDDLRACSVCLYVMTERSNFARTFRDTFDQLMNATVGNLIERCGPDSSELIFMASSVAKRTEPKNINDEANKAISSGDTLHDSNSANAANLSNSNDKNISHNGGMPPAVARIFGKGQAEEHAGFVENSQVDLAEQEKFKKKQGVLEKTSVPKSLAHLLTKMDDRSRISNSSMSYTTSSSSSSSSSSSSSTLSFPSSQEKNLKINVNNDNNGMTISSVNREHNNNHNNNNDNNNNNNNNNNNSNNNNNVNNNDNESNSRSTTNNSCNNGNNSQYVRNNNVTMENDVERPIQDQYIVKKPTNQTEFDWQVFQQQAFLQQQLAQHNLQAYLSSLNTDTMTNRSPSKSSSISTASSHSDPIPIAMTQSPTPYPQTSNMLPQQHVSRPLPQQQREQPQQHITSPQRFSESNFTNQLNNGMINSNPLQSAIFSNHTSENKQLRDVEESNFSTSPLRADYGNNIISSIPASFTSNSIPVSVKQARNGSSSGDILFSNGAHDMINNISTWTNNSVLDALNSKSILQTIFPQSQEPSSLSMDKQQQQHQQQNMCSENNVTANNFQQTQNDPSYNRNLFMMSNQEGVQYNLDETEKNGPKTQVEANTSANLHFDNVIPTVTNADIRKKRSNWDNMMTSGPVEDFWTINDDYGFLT

| Sequence | PBM E-score |
| --- | --- |
| TCCGAGGA | 0.401 |
| CACGGAAC | 0.276 |
| ACCCTTAT | -0.098 |
| CACCTCCG | 0.425 |
| GGGAGTTA | 0.195 |
| AGGCTTAA | -0.00203 |
| GCCGATGA | 0.298 |
| AGCGTGGC | -0.0918 |
| GAAACTGC | 0.176 |
| ACGACGCG | 0.0212 |
| GTGTCGCA | 0.00208 |
| GCCCTTCC | -0.0379 |
| AGCGGAAT | 0.385 |
| CAATTCCG | 0.465 |
| GATGGCCA | -0.102 |
| ATCTGACG | -0.134 |
| GTATCGCA | -0.0427 |
| GGCCCGTA | 0.173 |
| GACCGGTC | 0.397 |
| GGCGGAAA | 0.328 |
| GCGCCGTA | 0.231 |
| CATCAGTA | -0.233 |
| ACGCCCGG | 0.305 |
| CAGTGATC | -0.0716 |
| ATTCCTGG | -0.0751 |

| Sequence | PBM E-score |
| --- | --- |
| CCGATCGA | 0.226 |
| CCCGGCCA | 0.267 |
| GCGACGGA | 0.313 |
| ATTATAGC | -0.086 |
| GGAGTTAC | 0.399 |
| CAGTCCGA | 0.402 |
| GCAGACGA | -0.119 |
| CCGGAGGA | 0.465 |
| CCGTTGAG | 0.0643 |
| GAAGTTAC | 0.0322 |
| CAGTGCGG | 0.257 |
| CATCGGAG | 0.457 |
| GCTCGGAC | 0.382 |
| AGTTGGTA | -0.238 |
| AGTCCGAG | 0.43 |
| ACGGAGTG | 0.401 |
| CCACGGAC | 0.272 |
| CTTCCGTA | 0.215 |
| ACTCCTCA | -0.21 |
| GCTGGGCA | -0.184 |
| ACTTCCGA | 0.378 |
| TATCGGGA | 0.288 |
| CACAGATC | -0.0312 |
| CTCGCGTC | 0.0578 |
| GGGAATTA | 0.143 |

| Sequence | PBM E-score |
| --- | --- |
| GGCTAGAA | 0.0303 |
| ACTAGCGA | -0.0813 |
| CGGAGTAC | 0.462 |
| CTAAACAC | -0.033 |
| GTCTCGGA | 0.385 |
| ATCCGGCA | 0.369 |
| ATCAAAAA | 0.0906 |
| GACTTTCC | 0.137 |
| ATTTCCCC | 0.127 |
| ATGTCCGA | 0.455 |
| AGTCGGCG | 0.215 |
| TCCGGCGA | 0.437 |
| ACGGACGG | 0.209 |
| CCGATCCG | 0.424 |
| AGGAGAGA | -0.136 |
| ACCCCGAC | 0.39 |
| CTTCCGGC | 0.371 |
| ACCCCGAA | 0.392 |
| GCGGACTA | 0.384 |
| CCGGAAAA | 0.453 |
| ACGGACGA | 0.177 |
| GACCTCAA | -0.226 |
| ATACTCCC | 0.243 |
| ACGTGGAT | -0.233 |
| ACGGCGCC | 0.184 |

| Sequence | PBM E-score |
| --- | --- |
| CAACTCCG | 0.486 |
| TAAGTATA | -0.0135 |
| TATTCGGA | 0.408 |
| CAAGTCCC | -0.108 |
| ATACGGTG | 0.0149 |
| CCGGACGC | 0.364 |
| ACCTCAGA | -0.0802 |
| AGAGATTG | -0.112 |
| ATCTTGAC | -0.292 |
| CGAATCCA | -0.0549 |
| ACACCAAC | -0.126 |
| CCATAAGC | -0.105 |
| ATATCGGG | 0.313 |
| ACGATTTA | 0.0466 |
| ACGCCGTA | 0.0546 |
| ATGTTCCC | -0.0151 |
| AGTTCCTG | -0.0874 |
| CGGCATTA | 0.405 |
| AAGCCGGT | 0.333 |
| CCTAGAAC | -0.0753 |
| AAGTGGTA | -0.0771 |
| CATCCGGA | 0.436 |
| AAACTCCA | 0.176 |
| CTTCATGC | -0.0885 |
| AAGTCCGA | 0.483 |

| Sequence | PBM E-score |
| --- | --- |
| GAGTCGCC | 0.0773 |
| AAACGCCA | 0.0115 |
| TCTCCAAA | -0.126 |
| AGGGATTC | -0.0988 |
| ATCCGGGA | 0.332 |
| CCCGCGGG | 0.363 |
| AGCGGAGC | 0.381 |
| CGCCTCCA | 0.0143 |
| CCGGGGTA | 0.408 |
| GCCCCCGA | 0.0674 |
| CGAACTCC | 0.39 |
| CACGCTCC | 0.129 |
| CGGTCCGC | 0.38 |
| TAAGGACA | -0.156 |
| GGCTTGCA | -0.118 |
| GCCGCGCA | 0.21 |
| ATACCTTG | -0.236 |
| CATCCGAA | 0.303 |
| CTCCGAGA | 0.452 |
| CACTCCCG | 0.193 |
| CATTTGAG | -0.0532 |
| AACCGGCG | 0.361 |
| AACTCCTC | 0.0657 |
| CATCCCCC | -0.0212 |
| ACGGAGAG | 0.336 |

| Sequence | PBM E-score |
| --- | --- |
| CGGGATTA | 0.406 |
| CGATCGGC | 0.282 |
| CATGTCCG | 0.384 |
| GGATCTGA | 0.00665 |
| CGGCCGGA | 0.424 |
| GGGAGGTA | -0.0269 |
| ACCTCAAT | -0.178 |
| CTGAGCAG | -0.238 |
| ATTTTGGA | 0.168 |
| GAGAGTTA | -0.158 |
| GTGGCAAC | -0.0372 |
| CCATTCAC | -0.042 |
| ACGGAGTA | 0.452 |
| AGGAGTAC | -0.136 |
| CACCCCGG | 0.314 |
| TAATCGGA | 0.417 |
| AGCGCCAT | -0.199 |
| GGCCGACA | 0.248 |
| AACTCCCG | 0.365 |
| AGGAGTTC | 0.109 |
| CAGATTAC | -0.0164 |
| CAGAATAG | -0.179 |
| GTTGCTTA | -0.107 |
| CGACTCCG | 0.406 |
| AGGAACTC | 0.0174 |

| Sequence | PBM E-score |
| --- | --- |
| CGGGAGGA | 0.25 |
| CAAGCAGG | 0.00606 |
| CCCTAGCG | -0.352 |
| ACAGGGCC | 0.0175 |
| CAAGTTAC | 0.0544 |
| GCTCGGGA | 0.174 |
| ACACCTGG | -0.243 |
| CGTCAGAA | -0.25 |
| ACTACTCG | 0.0653 |
| AGTCCCGG | 0.362 |
| AATTTCCG | 0.448 |
| TGGAACAA | -0.206 |
| ATCCGTGG | 0.299 |
| GGCCGGAC | 0.419 |
| GAATGCGC | 0.182 |
| CCGGGGGA | 0.378 |
| CAGAGTCC | 0.0837 |
| CTCGGTGC | 0.0178 |
| GTCCGACA | 0.393 |
| GACTTTAA | -0.0643 |
| AAGGAAGC | -0.162 |
| AATCGGAA | 0.416 |
| CCATCAGC | -0.0147 |
| CCGGTATC | 0.32 |
